Compounds without any hit were thinned out: in the full panel of roughly 83,000, 20% have a hit.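 How to read the values: 0–100, growth inhibition (40 = 60% inhibited); 0, no net growth; -100 to 0, cell death (-40 = 40% of starting cells died; -100 = all dead).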 Calls of active or inactive are those of the source. How the source made its calls: active means growth percent below 10; inactive means the rest.
How the values were obtained:
Experiment in all cases: NCI-60 one-dose screen, 48 h (100 = growth as untreated, 0 = no growth, -100 = all killed)
Conditions in all cases: 10 µM unless noted
NCI-H23 lung = tested on: NCI-H23 lung
NCI-H226 lung = tested on: NCI-H226 lung
NCI-H322M lung = tested on: NCI-H322M lung
HOP-62 NSCLC = tested on: HOP-62 NSCLC
NCI-H460 lung = tested on: NCI-H460 lung
HOP-92 NSCLC = tested on: HOP-92 NSCLC
NCI-H522 lung = tested on: NCI-H522 lung
A549/ATCC NSCLC = tested on: A549/ATCC NSCLC
786-0 renal = tested on: 786-0 renal
COLO 205 colon = tested on: COLO 205 colon

Measured: growth

CCCCN(CCCC)C(=N)c1ccnc2ccccc12
inactive: NCI-H23 lung 108% | NCI-H226 lung 116% | NCI-H322M lung 110% | HOP-62 NSCLC 119% | NCI-H460 lung 108% | HOP-92 NSCLC 96.4% | NCI-H522 lung 102% | A549/ATCC NSCLC 96.7% | 786-0 renal 115% | COLO 205 colon 125%

CN1CCN(Cc2ccc(NC(=O)c3cncc(C#Cc4cnc(N)c5ccncc45)c3)cc2C(F)(F)F)CC1
inactive: NCI-H23 lung 15.4% | NCI-H322M lung 20.4% | NCI-H522 lung 24.4% | A549/ATCC NSCLC 26.4% | 786-0 renal 35.3%
active: NCI-H226 lung -12.8% | HOP-62 NSCLC 9.44% | NCI-H460 lung 8.86% | HOP-92 NSCLC -22.5% | COLO 205 colon -16.1%

CCOC(=O)c1cn2c3c(cc(C)cc3c1=O)C(=O)/C(=C/c1ccccc1)C2
inactive: NCI-H23 lung 108% | NCI-H226 lung 94% | NCI-H322M lung 96.9% | HOP-62 NSCLC 79.2% | NCI-H460 lung 104% | HOP-92 NSCLC 57.1% | NCI-H522 lung 75.8% | A549/ATCC NSCLC 89.1% | 786-0 renal 82.7% | COLO 205 colon 93.4%

O=[N+]([O-])c1cnc(Sc2ccncn2)s1
inactive: NCI-H23 lung 77% | NCI-H226 lung 110% | NCI-H322M lung 99.1% | HOP-62 NSCLC 92% | NCI-H460 lung 97.3% | A549/ATCC NSCLC 95.9% | 786-0 renal 93.1%
active: HOP-92 NSCLC -64.9% | NCI-H522 lung -79.1% | COLO 205 colon -77.4%

NC(=N\N=C/c1ccc(O)cc1)/C(N)=N\N=C/c1ccc(O)cc1
inactive: NCI-H23 lung 90.9% | NCI-H226 lung 101% | NCI-H322M lung 77.5% | HOP-62 NSCLC 79.3% | NCI-H460 lung 35.9% | HOP-92 NSCLC 79% | NCI-H522 lung 31.4% | A549/ATCC NSCLC 52.5% | 786-0 renal 52.6% | COLO 205 colon 124%

CC1=NC2=CC=CC3=NC(C(Cl)(Cl)Cl)=NC(=N1)N23
inactive: NCI-H23 lung 59.9% | NCI-H226 lung 83.5% | NCI-H322M lung 92.5% | HOP-62 NSCLC 96.2% | NCI-H460 lung 69.1% | HOP-92 NSCLC 118% | NCI-H522 lung 54.9% | A549/ATCC NSCLC 80% | 786-0 renal 88.7% | COLO 205 colon 88.9%

CC12CCC3C4(C)COC(c5ccco5)OC4CCC3(C)C1CC(C1=CCOC1=O)O2 (stereo not given)
inactive: NCI-H23 lung 103% | NCI-H226 lung 101% | NCI-H322M lung 98.9% | HOP-62 NSCLC 105% | NCI-H460 lung 102% | HOP-92 NSCLC 100% | NCI-H522 lung 109% | A549/ATCC NSCLC 107% | 786-0 renal 93.4% | COLO 205 colon 110%

COc1ccc2c(c1)cn1c3ccc(OC)cc3[nH]c(=O)c21
inactive: NCI-H23 lung 33.3% | HOP-92 NSCLC 28.4%
active: NCI-H226 lung 5.93% | NCI-H322M lung -45.3% | HOP-62 NSCLC 5.85% | NCI-H460 lung -51% | NCI-H522 lung -44.9% | A549/ATCC NSCLC -57% | 786-0 renal -88.3% | COLO 205 colon -61.3%

COc1ccc(NC(=O)CSc2nc(-c3ccc(OC)c(OC)c3)cc(-c3cc(OC)c(OC)c(OC)c3)n2)cc1
inactive: NCI-H23 lung 101% | NCI-H226 lung 108% | NCI-H322M lung 90.4% | HOP-62 NSCLC 106% | NCI-H460 lung 97.7% | HOP-92 NSCLC 76.8% | NCI-H522 lung 79.6% | A549/ATCC NSCLC 95.7% | 786-0 renal 95.1% | COLO 205 colon 82.5%

COC(=O)c1cc(=O)nc(N/N=C/c2ccco2)s1
inactive: NCI-H23 lung 106% | NCI-H226 lung 97.8% | NCI-H322M lung 96.2% | HOP-62 NSCLC 103% | NCI-H460 lung 106% | HOP-92 NSCLC 85.7% | NCI-H522 lung 103% | A549/ATCC NSCLC 107% | 786-0 renal 114% | COLO 205 colon 116%

COc1ccc(S(=O)(=O)NCCCNc2nccc(-c3c(-c4cccc([N+](=O)[O-])c4)nc4sccn34)n2)cc1
inactive: NCI-H23 lung 47.3% | NCI-H226 lung 34.8% | NCI-H322M lung 67.6% | HOP-62 NSCLC 61% | NCI-H460 lung 44.4% | HOP-92 NSCLC 82.1% | NCI-H522 lung 32.4% | A549/ATCC NSCLC 52.2% | 786-0 renal 66.6% | COLO 205 colon 36.4%

CC1(c2ccc(Cl)cc2)OC(=O)CC(=O)O1
inactive: NCI-H23 lung 95.9% | NCI-H226 lung 104% | NCI-H322M lung 109% | HOP-62 NSCLC 102% | NCI-H460 lung 110% | HOP-92 NSCLC 103% | NCI-H522 lung 90.1% | A549/ATCC NSCLC 99.1% | 786-0 renal 111% | COLO 205 colon 109%

FC(F)(F)c1cccc(-c2cn3c(ccc4ccccc43)n2)c1
inactive: NCI-H23 lung 79.3% | NCI-H226 lung 94.6% | NCI-H322M lung 97.5% | HOP-62 NSCLC 76.7% | NCI-H460 lung 97% | HOP-92 NSCLC 102% | NCI-H522 lung 81.8% | A549/ATCC NSCLC 95.4% | 786-0 renal 101% | COLO 205 colon 109%
